Reference: the supplement of paper PMC8728848
About 410 targets per protein were measured; listed, in parts, are those with the strongest signals and a random draw of the rest.

Columns and labels:
Assay in all cases: glycan array binding signal (z-score within array); higher = stronger binding
Conditions in all cases: glycan notation: IUPAC condensed, linker removed
Fuc(a1-2)Gal(b1-3)GlcNAc = molecular target: Fuc(a1-2)Gal(b1-3)GlcNAc
In short: (§1)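 The Consortium for Functional Glycomics database supplied 3228 glycan arrays, of which those lacking an available protein sequence were dropped. The binding signal, a within-array Z-score, was averaged across arrays of the same protein sequence and across linkers. Negative scores can be read as non-binding.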

[1] = molecular target: Fuc(a1-2)Gal(b1-3)GlcNAc(b1-2)Man(a1-3)[Fuc(a1-2)Gal(b1-3)GlcNAc(b1-2)Man(a1-6)]Man(b1-4)GlcNAc(b1-4)GlcNAc
In short: as §1

[2] = molecular target: Fuc(a1-2)Gal(b1-3)GlcNAc(b1-3)Gal(b1-4)Glc
In short: as §1

[3] = molecular target: Fuc(a1-2)Gal(b1-3)GlcNAc(b1-3)[Gal(b1-4)GlcNAc(b1-6)]Gal(b1-4)Glc
In short: as §1

[4] = molecular target: Fuc(a1-2)Gal(b1-3)GlcNAc(b1-3)[Neu5Ac(a2-6)Gal(b1-4)GlcNAc(b1-6)]Gal(b1-4)Glc
In short: as §1

[5] = molecular target: Fuc(a1-2)Gal(b1-4)GlcNAc(b1-2)[Fuc(a1-2)Gal(b1-4)GlcNAc(b1-4)]Man(a1-3)[Fuc(a1-2)Gal(b1-4)GlcNAc(b1-2)Man(a1-6)]Man(b1-4)GlcNAc(b1-4)GlcNAc
In short: as §1

[6] = molecular target: Fuc(a1-2)Gal(b1-4)GlcNAc(b1-3)Gal(b1-4)GlcNAc(b1-3)Gal(b1-4)GlcNAc
In short: as §1

[7] = molecular target: Fuc(a1-2)[Gal(a1-3)]Gal(b1-3)GlcNAc
In short: as §1

[8] = molecular target: Fuc(a1-2)[Gal(a1-3)]Gal(b1-3)GlcNAc(b1-6)GalNAc
In short: as §1

[9] = molecular target: Fuc(a1-2)[GalNAc(a1-3)]Gal(b1-3)GlcNAc(b1-6)GalNAc
In short: as §1

[10] = molecular target: Fuc(a1-2)[GalNAc(a1-3)]Gal(b1-4)[Fuc(a1-3)]GlcNAc(b1-3)GalNAc
In short: as §1

Gal(a1-4)Gal(b1-4)GlcNAc = molecular target: Gal(a1-4)Gal(b1-4)GlcNAc
In short: as §1

[11] = molecular target: Gal(b1-3)GlcNAc(a1-3)Gal(b1-4)GlcNAc
In short: as §1

[12] = molecular target: Gal(b1-3)GlcNAc(b1-3)Gal(b1-4)GlcNAc(b1-3)Gal(b1-4)GlcNAc(b1-2)[Gal(b1-3)GlcNAc(b1-3)Gal(b1-4)GlcNAc(b1-3)Gal(b1-4)GlcNAc(b1-6)]Man(a1-6)[Gal(b1-3)GlcNAc(b1-3)Gal(b1-4)GlcNAc(b1-3)Gal(b1-4)GlcNAc(b1-2)Man(a1-3)]Man(b1-4)GlcNAc(b1-4)[Fuc(a1-6)]GlcNAc
In short: as §1

[13] = molecular target: Gal(b1-3)GlcNAc(b1-3)Gal(b1-4)GlcNAc(b1-6)[Gal(b1-3)GlcNAc(b1-3)]Gal(b1-4)Glc
In short: as §1

[14] = molecular target: Gal(b1-3)[Fuc(a1-4)]GlcNAc(b1-3)Gal(b1-4)GlcNAc
In short: as §1

[15] = molecular target: Gal(b1-4)GlcNAc(b1-2)[Gal(b1-4)GlcNAc(b1-4)]Man(a1-3)[GlcNAc(b1-4)][Gal(b1-4)GlcNAc(b1-2)Man(a1-6)]Man(b1-4)GlcNAc(b1-4)GlcNAc
In short: as §1

[16] = molecular target: Gal(b1-4)GlcNAc(b1-2)[Gal(b1-4)GlcNAc(b1-6)]Man(a1-6)[Gal(b1-4)GlcNAc(b1-2)Man(a1-3)]Man(b1-4)GlcNAc(b1-4)[Fuc(a1-6)]GlcNAc
In short: as §1

[17] = molecular target: Gal(b1-4)GlcNAc(b1-3)Gal(b1-4)GlcNAc(b1-3)Gal(b1-4)GlcNAc
In short: as §1

[18] = molecular target: Gal(b1-4)GlcNAc(b1-3)Gal(b1-4)GlcNAc(b1-3)Gal(b1-4)GlcNAc(b1-3)Gal(b1-4)GlcNAc(b1-3)Gal(b1-4)GlcNAc(b1-2)[Gal(b1-4)GlcNAc(b1-3)Gal(b1-4)GlcNAc(b1-3)Gal(b1-4)GlcNAc(b1-3)Gal(b1-4)GlcNAc(b1-3)Gal(b1-4)GlcNAc(b1-6)]Man(a1-6)[Gal(b1-4)GlcNAc(b1-3)Gal(b1-4)GlcNAc(b1-3)Gal(b1-4)GlcNAc(b1-3)Gal(b1-4)GlcNAc(b1-3)Gal(b1-4)GlcNAc(b1-2)Man(a1-3)]Man(b1-4)GlcNAc(b1-4)[Fuc(a1-6)]GlcNAc
In short: as §1

Gal3S(b1-3)GalNAc = molecular target: Gal3S(b1-3)GalNAc
In short: as §1

[19] = molecular target: GalNAc(a1-3)GalNAc(b1-3)Gal(a1-4)Gal(b1-4)Glc
In short: as §1

[20] = molecular target: GlcA3S(b1-3)Gal(b1-4)GlcNAc(b1-3)Gal(b1-4)Glc
In short: as §1

[21] = molecular target: GlcNAc(b1-2)[GlcNAc(b1-4)]Man(a1-3)[GlcNAc(b1-4)][GlcNAc(b1-2)Man(a1-6)]Man(b1-4)GlcNAc(b1-4)GlcNAc
In short: as §1

[22] = molecular target: GlcNAc(b1-3)Gal(b1-4)GlcNAc(b1-3)Gal(b1-4)GlcNAc(b1-3)GalNAc
In short: as §1

[23] = molecular target: GlcNAc(b1-3)[GlcNAc(b1-6)]GalNAc
In short: as §1

Kdn(a2-3)Gal(b1-4)Glc = molecular target: Kdn(a2-3)Gal(b1-4)Glc
In short: as §1

Man(a1-2)Man(a1-3)Man = molecular target: Man(a1-2)Man(a1-3)Man
In short: as §1

[24] = molecular target: Man(a1-3)[Man(a1-6)]Man(a1-6)[Man(a1-3)]Man
In short: as §1

Man(b1-4)GlcNAc = molecular target: Man(b1-4)GlcNAc
In short: as §1

[25] = molecular target: Neu5Ac(a2-3)Gal(b1-3)[Fuc(a1-4)]GlcNAc
In short: as §1

[26] = molecular target: Neu5Ac(a2-3)Gal(b1-4)GlcNAc(b1-2)Man(a1-3)[Neu5Ac(a2-3)Gal(b1-4)GlcNAc(b1-2)Man(a1-6)]Man(b1-4)GlcNAc(b1-4)[Fuc(a1-6)]GlcNAc
In short: as §1

[27] = molecular target: Neu5Ac(a2-3)Gal(b1-4)GlcNAc(b1-2)[Neu5Ac(a2-3)Gal(b1-4)GlcNAc(b1-4)]Man(a1-3)[GlcNAc(b1-4)][Neu5Ac(a2-3)Gal(b1-4)GlcNAc(b1-2)[Neu5Ac(a2-3)Gal(b1-4)GlcNAc(b1-6)]Man(a1-6)]Man(b1-4)GlcNAc(b1-4)GlcNAc
In short: as §1

[28] = molecular target: Neu5Ac(a2-3)Gal(b1-4)GlcNAc(b1-3)Gal(b1-4)GlcNAc(b1-3)Gal(b1-4)GlcNAc
In short: as §1

[29] = molecular target: Neu5Ac(a2-3)Gal(b1-4)GlcNAc(b1-6)[Neu5Ac(a2-3)Gal(b1-3)]GalNAc
In short: as §1

[30] = molecular target: Neu5Ac(a2-3)Gal(b1-4)[Fuc(a1-3)]GlcNAc(b1-3)Gal(b1-4)[Fuc(a1-3)]GlcNAc(b1-3)Gal(b1-4)[Fuc(a1-3)]GlcNAc
In short: as §1

[31] = molecular target: Neu5Ac(a2-6)Gal(b1-4)GlcNAc(b1-3)Gal(b1-3)GlcNAc
In short: as §1

[32] = molecular target: Neu5Ac(a2-6)Gal(b1-4)GlcNAc(b1-3)Gal(b1-4)GlcNAc(b1-3)[Neu5Ac(a2-6)Gal(b1-4)GlcNAc(b1-3)Gal(b1-4)GlcNAc(b1-6)]GalNAc
In short: as §1

Neu5Ac(a2-6)GalNAc = molecular target: Neu5Ac(a2-6)GalNAc
In short: as §1

[33] = molecular target: Neu5Ac(a2-8)Neu5Ac(a2-3)Gal(b1-4)Glc
In short: as §1

[34] = molecular target: Neu5Ac(a2-8)Neu5Ac(a2-8)Neu5Ac(a2-3)[Gal(b1-3)GalNAc(b1-4)]Gal(b1-4)Glc
In short: as §1

B1: FliC (Pseudomonas aeruginosa), P72151 (protein)
chain: MALTVNTNIASLNTQRNLNASSNDLNTSLQRLTTGYRINSAKDDAAGLQISNRLSNQISGLNVATRNANDGISLAQTAEGALQQSTNILQRIRDLALQSANGSNSDADRAALQKEVAAQQAELTRISDTTTFGGRKLLDGSFGTTSFQVGSNAYETIDISLQNASASAIGSYQVGSNGAGTVASVAGTATASGIASGTVNLVGGGQVKNIAIAAGDSAKAIAEKMDGAIPNLSARARTVFTADVSGVTGGSLNFDVTVGSNTVSLAGVTSTQDLADQLNSNSSKLGITASINDKGVLTITSATGENVKFGAQTGTATAGQVAVKVQGSDGKFEAAAKNVVAAGTAATTTIVTGYVQLNSPTAYSVSGTGTQASQVFGNASAAQKSSVASVDISTADGAQNAIAVVDNALAAIDAQRADLGAVQNRFKNTIDNLTNISENATNARSRIKDTDFAAETAALSKNQVLQQAGTAILAQANQLPQAVLSLLR
glycan array binding signal (z-score) (Fuc(a1-2)Gal(b1-3)GlcNAc): -0.166 | glycan array binding signal (z-score) [1]: -0.133 | glycan array binding signal (z-score) [2]: -0.154 | glycan array binding signal (z-score) [3]: -0.067 | glycan array binding signal (z-score) [4]: 2.82 | glycan array binding signal (z-score) [5]: -0.117 | glycan array binding signal (z-score) [6]: -0.151 | glycan array binding signal (z-score) [7]: -0.118 | glycan array binding signal (z-score) [8]: 0.094 | glycan array binding signal (z-score) [9]: 2.71 | glycan array binding signal (z-score) [10]: -0.134 | glycan array binding signal (z-score) (Gal(a1-4)Gal(b1-4)GlcNAc): 0.061 | glycan array binding signal (z-score) [11]: -0.119 | glycan array binding signal (z-score) [12]: 2.32 | glycan array binding signal (z-score) [13]: -0.165 | glycan array binding signal (z-score) [14]: -0.193 | glycan array binding signal (z-score) [15]: -0.178 | glycan array binding signal (z-score) [16]: 1.27 | glycan array binding signal (z-score) [17]: -0.189 | glycan array binding signal (z-score) [18]: 3.23 | glycan array binding signal (z-score) (Gal3S(b1-3)GalNAc): -0.09 | glycan array binding signal (z-score) [19]: -0.183 | glycan array binding signal (z-score) [20]: -0.191 | glycan array binding signal (z-score) [21]: 1.69 | glycan array binding signal (z-score) [22]: -0.143 | glycan array binding signal (z-score) [23]: -0.16 | glycan array binding signal (z-score) (Kdn(a2-3)Gal(b1-4)Glc): -0.115 | glycan array binding signal (z-score) (Man(a1-2)Man(a1-3)Man): -0.16 | glycan array binding signal (z-score) [24]: -0.152 | glycan array binding signal (z-score) (Man(b1-4)GlcNAc): -0.177 | glycan array binding signal (z-score) [25]: -0.192 | glycan array binding signal (z-score) [26]: 20.9 | glycan array binding signal (z-score) [27]: 8.36 | glycan array binding signal (z-score) [28]: 0.251 | glycan array binding signal (z-score) [29]: 0.476 | glycan array binding signal (z-score) [30]: 3.22 | glycan array binding signal (z-score) [31]: -0.117 | glycan array binding signal (z-score) [32]: -0.127 | glycan array binding signal (z-score) (Neu5Ac(a2-6)GalNAc): 1.71 | glycan array binding signal (z-score) [33]: 2.98 | glycan array binding signal (z-score) [34]: -0.227
